We go through four compounds from PubChem BioAssay (EPA / NIEHS).

Active and inactive are the calls of the source. How the source made its calls: active means hit-call score of the fitted dose curve at least 0.9, where 1 is the maximum; inactive means score below 0.9.

Usually AC50 stands for the concentration giving half of the maximal activity seen.

Read-out in assay [1]: C-C motif chemokine 2 (Homo sapiens) (UniProt P13500)
Nature of the assay: BSK_KF3CT_MCP1: BioMAP Diversity Plus: KF3CT Assay for Monocyte Chemoattractant Protein 1 (MCP1/CCL2) Biomarker Activity (AID 2283073). The following applies: primary human keratinocytes with fibroblasts; actives raise or lower the signal. The essentials: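 Human keratinocyte plus foreskin fibroblast primary co-culture exposed to chemical for 24 h. MCP-1 levels measured by ELISA. Bidirectional curve fitting relative to DMSO negative control as baseline.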

Read-out in assay [2]: Matrix Metallopeptidase 9 (MMP9), MMP9 (gene 4318)
The assay is described as follows: BSK_KF3CT_MMP9: BioMAP Diversity Plus: KF3CT Assay for Matrix Metallopeptidase 9 (MMP9) Biomarker Activity (AID 2283074).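 On AC50: MMP9 protein level quantified by ELISA in the co-culture.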 The settings on record: primary human keratinocytes with fibroblasts; actives raise or lower the signal. In short, it runs like this: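 Values come from bidirectional fitting relative to DMSO of MMP-9 levels, which were measured by ELISA. Measurements were taken 24 h after chemical dosing of a keratinocyte and foreskin fibroblast co-culture.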

Read-out in assay [3]: urokinase plasminogen activator (uPA), PLAU (gene 5328)
The assay is described as follows: BSK_KF3CT_uPA: BioMAP Diversity Plus: KF3CT Assay for urokinase plasminogen activator (uPA) Biomarker Activity (AID 2283075). The following applies: primary human keratinocytes with fibroblasts; actives raise or lower the signal. In short, it runs like this: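 Values derive from bidirectional fitting against DMSO controls. Keratinocyte/foreskin fibroblast co-cultures received chemical; 24 h later uPA was detected by ELISA, with SRB total-protein staining in parallel wells for overt cytotoxicity.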

Read-out in assay [4]: E-selectin (Homo sapiens) (UniProt P16581)
The assay is described as follows: BSK_LPS_Eselectin: BioMAP Diversity Plus: LPS Assay for Eselectin Biomarker Activity (AID 2283077). The settings on record: primary human HUVEC with PBMC; actives raise or lower the signal. The essentials:
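Human umbilical vein endothelial cells co-cultured with peripheral blood mononuclear cells under LPS stimulation; E-selectin measured by ELISA 24 h after chemical dosing. Activity fitted bidirectionally against DMSO as negative control and baseline.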

Read-out in assay [5]: Interleukin-8 (IL8), CXCL8 (gene 3576)
The assay is described as follows: BSK_LPS_IL8: BioMAP Diversity Plus: LPS Assay for Interleukin-8 (IL8) Biomarker Activity (AID 2283078). The settings on record: primary human HUVEC with PBMC; actives raise or lower the signal. In short, it runs like this:
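Human umbilical vein endothelial cells co-cultured with PBMC were stimulated with LPS; IL-8 levels were measured by ELISA 24 h after chemical dosing. Activity was fitted bidirectionally against DMSO as negative control and baseline.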

Assay [6] in a line: BSK_LPS_SRB: Viability Assessment in the BioMAP Diversity Plus: LPS Assay (AID 2283079).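 Further: total protein by sulforhodamine B absorbance as a cytotoxicity measure; measured one day after compound addition; fitted in both directions against DMSO so loss or gain of signal counts.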 The following applies: primary human HUVEC with PBMC. The essentials: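 Human umbilical vein endothelial cells co-cultured with PBMC (LPS system) were dosed for 24 h. Total protein was stained with 0.1% sulforhodamine B after 10% TCA fixation, read at 560 nm, and fitted bidirectionally against DMSO baseline.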

Read-out in assay [7]: Interleukin-1 alpha (IL1a), IL1A (gene 3552)
Nature of the assay: BSK_LPS_IL1a: BioMAP Diversity Plus: LPS Assay for Interleukin-1 alpha (IL1a) Biomarker Activity (AID 2283080). The settings on record: primary human HUVEC with PBMC; actives raise or lower the signal. In short, it runs like this:
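Human umbilical vein endothelial cells co-cultured with peripheral blood mononuclear cells were LPS-stimulated and exposed to test chemicals for 24 h. IL-1 alpha was quantified by ELISA, with bidirectional curve fitting against DMSO as the negative control and baseline.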

Read-out in assay [8]: Monocyte Chemoattractant Protein-1 (MCP1), CCL2 (gene 6347)
Nature of the assay: BSK_LPS_MCP1: BioMAP Diversity Plus: LPS Assay for Monocyte Chemoattractant Protein-1 (MCP1) Biomarker Activity (AID 2283081).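 On AC50: co-culture stimulated with LPS; secreted MCP-1 protein quantified by ELISA in culture supernatant.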 The settings on record: primary human HUVEC with PBMC; actives raise or lower the signal. The essentials: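 HUVEC plus PBMC co-culture (human primary cells, LPS system) exposed to test chemical for 24 h; MCP-1 measured by ELISA. Bidirectional curve fitting against DMSO baseline; parallel SRB total-protein staining flags overt cytotoxicity.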

Assay [9] can be described thus: BSK_LPS_PGE2: BioMAP Diversity Plus: LPS Assay for Prostaglandin E2 (PGE2) Biomarker Activity (AID 2283082).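 On AC50: secreted prostaglandin E2 measured by ELISA in LPS-stimulated co-culture.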 The following applies: primary human HUVEC with PBMC; actives raise or lower the signal. The essentials:
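PGE2 release measured by ELISA in an LPS-activated co-culture of human umbilical vein endothelial cells and peripheral blood mononuclear cells, read at 24 h post-dosing. DMSO served as baseline for bidirectional curve fitting.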

Read-out in assay [10]: Macrophage colony-stimulating factor (MCSF), CSF1 (gene 1435)
Nature of the assay: BSK_LPS_MCSF: BioMAP Diversity Plus: LPS Assay for Macrophage colony-stimulating factor (MCSF) Biomarker Activity (AID 2283083). The settings on record: primary human HUVEC with PBMC; actives raise or lower the signal. In short, it runs like this:
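Human umbilical vein endothelial cells co-cultured with peripheral blood mononuclear cells were exposed to compound for 24 h. M-CSF levels were measured by ELISA, and bidirectional curve fitting used DMSO as the negative control and baseline.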

Read-out in assay [11]: Tissue Factor, F3 (gene 2152)
Nature of the assay: BSK_LPS_TissueFactor: BioMAP Diversity Plus: LPS Assay for Tissue Factor Biomarker Activity (AID 2283084). The settings on record: primary human HUVEC with PBMC; actives raise or lower the signal. In short, it runs like this:
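Human umbilical vein endothelial cells co-cultured with peripheral blood mononuclear cells were dosed and stimulated with LPS. Cell-surface CD142 was quantified by ELISA at 24 h. Activity was fitted bidirectionally against DMSO baseline.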

Read-out in assay [12]: Tumor necrosis factor (Homo sapiens) (UniProt P01375)
The assay is described as follows: BSK_LPS_TNFa: BioMAP Diversity Plus: LPS Assay for Tumour Necrosis Factor alpha (TNFa) Biomarker Activity (AID 2283085).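 On AC50: TNFa protein level quantified by ELISA in the co-culture.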 The following applies: primary human HUVEC with PBMC; actives raise or lower the signal. In short, it runs like this:
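TNFa was quantified by ELISA in LPS-activated co-cultures of human endothelial cells and PBMC, 24 h post-dosing. Both increases and decreases versus DMSO were fitted.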

Read-out in assay [13]: Vascular cell adhesion molecule 1 (VCAM1), VCAM1 (gene 7412)
Nature of the assay: BSK_LPS_VCAM1: BioMAP Diversity Plus: LPS Assay for Vascular cell adhesion molecule 1 (VCAM1) Biomarker Activity (AID 2283086). The following applies: primary human HUVEC with PBMC; actives raise or lower the signal. In short, it runs like this: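 VCAM-1 quantified by ELISA in an LPS-activated co-culture of human endothelial cells and peripheral blood mononuclear cells, read 24 h post-treatment. Fitted in both directions versus DMSO; parallel SRB staining flags overt cytotoxicity.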

Read-out in a further assay: CD40, CD40 (gene 958)
Nature of the assay: BSK_SAg_CD40: BioMAP Diversity Plus: SAg Assay for CD40 Biomarker Activity (AID 2283088). The settings on record: primary human HUVEC with PBMC; actives raise or lower the signal. In short, it runs like this: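 Human umbilical vein endothelial cells co-cultured with PBMC; CD40 levels measured by ELISA with fluorescence read-out 24 h after chemical dosing. Gain or loss of signal fitted bidirectionally against DMSO baseline.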

Read-out in another assay: CD69, CD69 (gene 969)
Nature of the assay: BSK_SAg_CD69: BioMAP Diversity Plus: SAg Assay for CD69 Biomarker Activity (AID 2283089).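 Further: cell surface CD69 protein quantified by ELISA with fluorescence detection.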 The settings on record: primary human HUVEC with PBMC; actives raise or lower the signal. The essentials: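 HUVEC co-cultured with PBMC were dosed with chemical, and CD69 was measured by ELISA with fluorescence read-out 24 h later. Bidirectional curve fitting used DMSO as negative control and activity baseline.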

Read-out in assay [14]: Monocyte Chemoattractant Protein-1 (MCP1), CCL2 (gene 6347)
Nature of the assay: BSK_SAg_MCP1: BioMAP Diversity Plus: SAg Assay for Monocyte Chemoattractant Protein-1 (MCP1) Biomarker Activity (AID 2283090). The settings on record: primary human HUVEC with PBMC; actives raise or lower the signal. In short, it runs like this: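 Values derive from bidirectional fitting of ELISA-measured MCP1 against DMSO controls. Readings were taken 24 h after dosing human vascular endothelial cells co-cultured with peripheral blood mononuclear cells under superantigen stimulation.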

Read-out in assay [15]: E-selectin (Homo sapiens) (UniProt P16581)
The assay is described as follows: BSK_SAg_Eselectin: BioMAP Diversity Plus: SAg Assay for Eselectin Biomarker Activity (AID 2283091). The settings on record: primary human HUVEC with PBMC; actives raise or lower the signal. The essentials: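 HUVEC co-cultured with PBMC, compound dosed then read at 24 h; E-selectin measured by ELISA. Activity fitted bidirectionally against DMSO as negative control and baseline.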

Read-out in another assay: CD38, CD38 (gene 952)
Nature of the assay: BSK_SAg_CD38: BioMAP Diversity Plus: SAg Assay for CD38 Biomarker Activity (AID 2283087). The settings on record: primary human HUVEC with PBMC; actives raise or lower the signal. In short, it runs like this: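 CD38 quantified by ELISA (fluorescence) in a superantigen-activated endothelial cell–PBMC co-culture at 24 h post-dose. Activity fitted in both directions relative to DMSO; parallel SRB and Alamar Blue cytotoxicity read-outs.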

Sequence of E-selectin (Homo sapiens) (P16581 whole entry, looked up): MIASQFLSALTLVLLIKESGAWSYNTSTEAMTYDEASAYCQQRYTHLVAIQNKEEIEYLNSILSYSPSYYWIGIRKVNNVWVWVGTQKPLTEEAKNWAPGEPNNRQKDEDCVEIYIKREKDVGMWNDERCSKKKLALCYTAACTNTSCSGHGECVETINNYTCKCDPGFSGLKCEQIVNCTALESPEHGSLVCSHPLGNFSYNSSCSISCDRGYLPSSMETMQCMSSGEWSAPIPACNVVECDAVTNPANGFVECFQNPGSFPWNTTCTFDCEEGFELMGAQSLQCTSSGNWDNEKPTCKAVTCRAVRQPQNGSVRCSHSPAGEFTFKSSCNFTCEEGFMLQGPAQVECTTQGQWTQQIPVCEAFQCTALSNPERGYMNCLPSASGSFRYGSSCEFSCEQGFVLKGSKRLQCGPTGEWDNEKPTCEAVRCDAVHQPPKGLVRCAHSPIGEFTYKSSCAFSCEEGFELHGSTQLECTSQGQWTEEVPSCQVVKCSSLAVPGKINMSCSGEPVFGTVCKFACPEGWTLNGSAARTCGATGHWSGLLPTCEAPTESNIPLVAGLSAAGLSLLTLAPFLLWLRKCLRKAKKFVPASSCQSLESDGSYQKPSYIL
Sequence of Tumor necrosis factor (Homo sapiens) (P01375 whole entry, looked up): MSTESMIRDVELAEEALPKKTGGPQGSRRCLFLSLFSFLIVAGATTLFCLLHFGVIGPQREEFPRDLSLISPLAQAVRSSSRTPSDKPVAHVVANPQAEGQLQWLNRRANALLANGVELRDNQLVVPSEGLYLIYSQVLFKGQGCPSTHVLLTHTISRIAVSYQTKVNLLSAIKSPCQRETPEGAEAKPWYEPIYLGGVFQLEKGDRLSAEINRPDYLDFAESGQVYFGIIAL

As to `CO[C@H]1/C=C/O[C@@]2(C)Oc3c(C)c(O)c4c(O)c(c(/C=N/N5CCN(C)CC5)c(O)c4c3C2=O)NC(=O)/C(C)=C\C=C\[C@H](C)[C@H](O)[C@@H](C)[C@@H](O)[C@@H](C)[C@H](OC(C)=O)[C@@H]1C`, the outcome in assay [1], in [2], in [3], in assay [4], in assay [5] and in assay [6] was inactive. The result in assay [7], in [8], in assay [9], in assay [10], in assay [11] and in assay [12] was inactive. For the same compound, the outcome in assay [13] is “inactive”; with CD40, CD40 (gene 958) it was “inactive”; in assay [14], “inactive”; in assay [15], “inactive”. Also, the concentration at half-maximal activity (AC50) with CD69, CD69 (gene 969) was 0.64 µM (active).
With `CC(C)(C)c1cc(/C=C2\SC(N)=NC2=O)cc(C(C)(C)C)c1O`, the AC50 is 6.59 µM (active) in assay [1]; 9.79 µM (active) in assay [2]; 12.5 µM (active) in [3]; 27.2 µM (active) in assay [4]; 20 µM (active) in assay [5]; 26.4 µM (active) in [6]. Besides, the AC50 in assay [7] was 11.5 µM (active); in assay [8], 26.9 µM (active); in assay [9], 0.186 µM (active); in [10], 16 µM (active); in [11], 25.1 µM (active); in assay [12], 11.7 µM (active). Further, the AC50 in assay [13] is 15.6 µM (active); with CD40, CD40 (gene 958) it was 17.4 µM (active); in the assay with CD69, CD69 (gene 969), 20 µM (active); in [14] it was 12.7 µM (active); in [15], 7.42 µM (active).
`CN(C[C@@H](CC[N+]12CCC(C3CCCCC3)(CC1)CC2)c1ccc(Cl)c(Cl)c1)C(=O)c1cc(C(F)(F)F)cc(C(F)(F)F)c1`: the AC50 in [1] is 9.72 µM (active); in [2], 7.39 µM (active); in assay [3], 10.5 µM (active); in assay [4], 26.4 µM (active); in assay [5], 24.8 µM (active); in assay [6], 24.6 µM (active). Besides, the AC50 in assay [7] was 18.4 µM (active); in [8] it was 23.4 µM (active); in assay [10] it was 23.6 µM (active); in assay [11], 25 µM (active); in [12] it was 13.7 µM (active); in assay [13], 31.3 µM (active). The AC50 in the assay with CD38, CD38 (gene 952) is 13.3 µM (active); with CD40, CD40 (gene 958), 20 µM (active); with CD69, CD69 (gene 969), 21.9 µM (active); in assay [14] it was 17.1 µM (active); in assay [15] it was 13.3 µM (active). Moreover, the outcome in assay [9] was inactive.
On to `COc1cc(C(=O)NC2CCN(C)CC2)ccc1Nc1ncc2c(n1)N(C1CCCC1)CC(F)(F)C(=O)N2C`, for which the AC50 in assay [1] is 5.37 µM (active); in assay [2], 18.6 µM (active); in assay [3], 27.1 µM (active); in [4] it was 22.6 µM (active); in [5], 18.6 µM (active); in assay [6], 8.37 µM (active). Besides, the concentration at half-maximal activity (AC50) in [7] was 6.03 µM (active); in assay [8], 11.7 µM (active); in assay [9] it was 5.48 µM (active); in assay [10], 14 µM (active); in assay [11], 12.1 µM (active); in assay [12], 15.1 µM (active). Besides, the AC50 in assay [13] is 11.2 µM (active); with CD38, CD38 (gene 952), 11.6 µM (active); with CD40, CD40 (gene 958) it was 16.6 µM (active); with CD69, CD69 (gene 969), 10.8 µM (active); in assay [14], 13.9 µM (active); in [15], 11.4 µM (active).
